Assay outcomes deposited in PubChem BioAssay by Broad Institute.
miR122 inh – raises miR-122 sensor activity in Huh7 cells; Huh7 psiCHECK-miR122 Renilla luciferase sensor, 48 h; activation, % at 12.5 µM; hit rate 0.14% among 340,000;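 active = mean activation of 30% or more, with every replicate also reaching 30%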;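 also: 0% = median of neutral control wells and 100% = median of positive control wells; higher luciferase signal means stronger suppression of miR-122 activity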
Starred values were filed as active, the others as inactive. Only a selection was taken, and hits are over-represented in it overall.

SMILES	miR122 inh
C[C@H]1CN([C@@H](C)CO)C(=O)c2cc(C#CCc3ccccc3)cnc2O[C@@H]1CN(C)CC1CCOCC1	5
COc1ccc(C#Cc2cnc3c(c2)C(=O)N([C@@H](C)CO)C[C@H](C)[C@H](CN(C)CC2CCCC2)O3)cc1	11
COC(=O)C[C@H]1CC[C@@H]2[C@@H](COc3ccc(NC(=O)c4cscn4)cc3C(=O)N2C)O1	45*
C[C@H]1CN([C@@H](C)CO)C(=O)c2cc(C3=CCCCC3)cnc2O[C@H]1CN(C)Cc1ccccc1C(=O)O	-1
COCC(=O)N(C)C[C@@H]1Oc2cc(-c3cccc(F)c3)ccc2S(=O)(=O)N([C@H](C)CO)C[C@@H]1C	-5
C[C@@H]1CN([C@H](C)CO)S(=O)(=O)c2ccc(Br)cc2O[C@@H]1CN(C)C(=O)CC1CC1	-18
O=S(=O)(Nc1ccccc1)c1ccc(Oc2ncc(C(F)(F)F)cc2Cl)cc1	-94
Cc1ccc(-c2cnc3c(c2)C(=O)N([C@H](C)CO)C[C@H](C)[C@@H](CN(C)C(=O)c2ccncc2)O3)cc1	-8
COc1ccc(C(NC(C)=O)c2cc(Cl)c3cccnc3c2O)cc1 (stereo not given)	72*
CCC(=O)Nc1ccc2c(c1)C(=O)N(C)C[C@H](OC)[C@H](C)CN(C(C)=O)[C@H](C)CO2	2
CC(C)NC(=O)N(C)C[C@H]1Oc2cc(-c3ccccc3)ccc2S(=O)(=O)N([C@H](C)CO)C[C@@H]1C	-12
C[C@@H]1CN([C@@H](C)CO)S(=O)(=O)c2ccc(C3=CCCC3)cc2O[C@@H]1CN(C)C(=O)c1ccc(F)cc1	37*
CO[C@@H]1CN(C)C(=O)c2ccc(NC(=O)Nc3ccc(Cl)cc3)cc2OC[C@H](C)N(C)C[C@H]1C	-4
O=c1c2ccccc2nc(/C=C/c2ccc([N+](=O)[O-])o2)n1CCCO	80*
CO[C@@H]1CN(C)C(=O)c2cc(NC(C)=O)ccc2OC[C@H](C)N(C(=O)CN(C)C)C[C@@H]1C	2
C[C@@H]1CN([C@H](C)CO)S(=O)(=O)c2ccc(-c3ccccc3)cc2O[C@@H]1CN(C)Cc1cccnc1	-14
C[C@H](CO)N1C[C@H](C)[C@H](CN(C)Cc2ccccc2)Oc2ncc(-c3cncnc3)cc2C1=O	0
Cc1ccc(S(=O)(=O)NCCC(C)C)cc1[N+](=O)[O-]	-232
COCC(=O)Nc1ccc2c(c1)C(=O)N(C)C[C@@H](OC)[C@H](C)CN(C(=O)COC)[C@H](C)CO2	-2
C[C@H]1CN([C@@H](C)CO)C(=O)c2cc(/C=C/c3ccccc3)cnc2O[C@H]1CN(C)S(=O)(=O)c1ccc(F)cc1	17
C/C=C/c1ccc2c(c1)O[C@H](CN(C)C(=O)CC1CC1)[C@@H](C)CN([C@H](C)CO)S2(=O)=O	-11
CCN(C[C@@H]1[C@@H](c2ccccc2)[C@@H](CO)N1C(=O)COC)S(C)(=O)=O	-92
CCC(=O)N(C)C[C@@H]1Oc2cc(C#C[C@@H](C)O)ccc2S(=O)(=O)N([C@@H](C)CO)C[C@@H]1C	7
C/C=C/c1cnc2c(c1)C(=O)N([C@@H](C)CO)C[C@@H](C)[C@@H](CN(C)C(=O)c1cccnc1)O2	1
COCC#Cc1cnc2c(c1)C(=O)N([C@@H](C)CO)C[C@@H](C)[C@H](CN(C)C(=O)Nc1c(C)noc1C)O2	5
SMILES	miR122 inh
COCC(=O)N(C)C[C@@H]1Oc2cc(-c3cccc(F)c3)ccc2S(=O)(=O)N([C@@H](C)CO)C[C@@H]1C	2
CN1C(=O)c2cc(NC(=O)c3ccc(C(F)(F)F)cc3)ccc2OC[C@@H]2O[C@H](CC(=O)NC3Cc4ccccc4C3)CC[C@H]21	37*
COc1cccc(-n2nnnc2S(C)(=O)=O)c1	48*
CCCN1C[C@H](C)[C@H](OC)CN(C)C(=O)c2ccc(NC(=O)COC)cc2OC[C@H]1C	3
COc1ccc(C#Cc2ccc3c(c2)O[C@H](CN(C)C(=O)CN2CCOCC2)[C@@H](C)CN([C@@H](C)CO)S3(=O)=O)cc1	43*
CC(=O)N(C)C[C@@H]1[C@@H](c2ccc(-c3cccc(C#N)c3)cc2)[C@H](CO)N1C(C)=O	92*
C[C@@H]1CN([C@H](C)CO)C(=O)c2cc(-c3ccccc3)cnc2O[C@@H]1CN(C)C(=O)Nc1ccccc1	5
COc1ccccc1S(=O)(=O)N(C)C[C@@H]1Oc2cc(/C=C/c3ccccc3)ccc2S(=O)(=O)N([C@H](C)CO)C[C@@H]1C	8
CCCNC(=O)N(C)C[C@H]1Oc2ncc(C#C[C@@H](C)O)cc2C(=O)N([C@@H](C)CO)C[C@H]1C	4
C[C@@H]1CN([C@H](C)CO)C(=O)c2cc(-c3cncnc3)cnc2O[C@H]1CN(C)Cc1ccc(Oc2ccccc2)cc1	38*
O=C(Nc1ccccc1F)N1C[C@@H]2[C@H](c3ccccc31)[C@@H](CO)N2C(=O)C1CCCC1	-130
CN1C(=O)c2cc(NC(=O)NC3CCCC3)ccc2OC[C@H]2O[C@@H](CC(=O)O)CC[C@H]21	-138
COc1ccc(C#Cc2cnc3c(c2)C(=O)N([C@H](C)CO)C[C@H](C)[C@H](CN(C)CC2CCOCC2)O3)cc1	-5
C[C@H](CO)N1C[C@H](C)[C@H](CN(C)Cc2ccccn2)Oc2cc(-c3cccnc3)ccc2S1(=O)=O	8
C[C@H](O)C#Cc1ccc2c(c1)O[C@@H](CN(C)C)[C@@H](C)CN([C@H](C)CO)S2(=O)=O	3
Cc1cccc(NS(=O)(=O)c2cccc(C(=O)N3CCCCCCC3)c2)c1	-163
O=C1/C(=C/c2ccncc2)CCC/C1=C\c1ccncc1	78*
O=C(OCn1ncc(Cl)c(Cl)c1=O)c1ccccc1Cl	61*
C/C=C/c1cnc2c(c1)C(=O)N([C@H](C)CO)C[C@H](C)[C@@H](CN(C)C(=O)c1cccnc1)O2	1
CCCNC(=O)N1C[C@@H]2[C@H](c3ccccc31)[C@@H](CO)N2C(=O)C1CCOCC1	39*
O=S(=O)(c1ccc(F)cc1)N1C[C@H]2[C@@H](c3ccccc31)[C@@H](CO)N2Cc1ccc2c(c1)OCO2	-100
CC(=O)c1cccc(S(=O)(=O)NCC2CCCCC2)c1	51*
CCCN(C)C[C@H]1Oc2cc(C#CCN(C)C)ccc2S(=O)(=O)N([C@H](C)CO)C[C@H]1C	-7
COc1cccc(-c2ccc3c(c2)O[C@H](CN(C)Cc2cccnc2)[C@@H](C)CN([C@H](C)CO)S3(=O)=O)c1	-15
COCC(=O)N(C)C[C@@H]1Oc2ncc(C#Cc3ccccc3OC)cc2C(=O)N([C@H](C)CO)C[C@H]1C	1
CCCNC(=O)N(C)C[C@H]1Oc2ncc(C#C[C@H](C)O)cc2C(=O)N([C@H](C)CO)C[C@H]1C	3
CCC(=O)Nc1ccc2c(c1)OC[C@@H](C)NC[C@H](C)[C@@H](OC)CN(C)C2=O	-2
CCCC(=O)Nc1ccc2c(c1)C(=O)N(C)C[C@H](OC)[C@H](C)CN(CCC)[C@H](C)CO2	0
